According to PubChem BioAssay (NCI):
This is part of a sample that, as a whole, favours compounds with a hit. Of some 79,000 tested, about 15% had one in any assay. Unmarked numbers belong to inactive results. Active and inactive are the calls of the source. Rule as the data show it: active = growth inhibition above about 70%; inactive = the rest.

Assay: NCI Yeast Anticancer Drug Screen. Data for the sgs1 strain (AID 173);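 also: 0% = growth of vehicle-only control cultures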
Details: S. cerevisiae sgs1 mutant, at 33.0 µM, active compounds read high
Outline: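 Treat defined-mutant yeast with compound; measure growth; calculate inhibition relative to vehicle-treated cells.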
For `S=C(N/N=C(/c1ccccc1)c1ccccn1)N1CCCCCC1`, the growth inhibition was 10%. With `Cc1ccc2[nH]c3c(C)c4cc[n+](C)cc4c(C)c3c2c1` the growth inhibition was 54%. `CNC(=O)OCc1c(COC(=O)NC)c(-c2ccc(-c3ccccc3)cc2)n(C)c1C` gave a growth inhibition of -26%. With `COc1ccccc1/C=C1\Sc2scc(-c3cccc([N+](=O)[O-])c3)[n+]2C1=O` the growth inhibition was 97% (active). For `O=[N+]([O-])c1ccc2c(c1)C(N1CCN(CCO)CC1)Cc1ccc(F)cc1S2` (configuration not stated), the growth inhibition was 0%. `Cc1ccc(CCC2=CCCc3c2ccc2ccccc32)cc1` showed a growth inhibition of 0%. For `O=[N+]([O-])c1cccc2nccc(NCCCO)c12`, the growth inhibition was 79% (active). With `Cc1ccc(-n2cc(-c3ccc(Cl)cc3)c(C#N)c2N)cc1` the growth inhibition was 10%. `Cc1ccc(S/N=C\c2ccccc2O)cc1` showed a growth inhibition of 9%. With `O=C(O)C1OC1(c1cccc(Cl)c1)c1ccccc1Cl` (configuration not stated) the growth inhibition was 51%. For `NC(=S)N/N=C\c1nccc2ccccc12`, the growth inhibition was 99% (active). `Clc1cccc(C(Nc2nncs2)Nc2nncs2)c1Cl` showed a growth inhibition of 51%. In the case of `O=C(OCC=C1CCCC1)c1cc([N+](=O)[O-])cc([N+](=O)[O-])c1`, the growth inhibition was 97% (active). `O=C(Nc1ccccc1)C(=O)C(C(=O)c1ccccc1)C(c1ccccc1)c1ccccc1` (configuration not stated) showed a growth inhibition of 32%. Work on `N#CN1C2CCC1CC(=O)C2` yielded a growth inhibition of -23%. `COc1ccccc1C(=O)OCC1CCCN2CCCCC12` (configuration not stated) showed a growth inhibition of 63%. For `CCNc1nnc(CSc2nc(-c3ccccc3)c(-c3ccccc3)[nH]2)s1`, the growth inhibition was 71% (active). `O=C1c2ccccc2-c2n[nH]c3cccc1c23` gave a growth inhibition of 35%.

Same assay, conditions: S. cerevisiae sgs1 mutant, at 100.0 µM, active compounds read high
For `CCC/C(Cl)=N\OC(=O)Nc1cccc(C(F)(F)F)c1`, the growth inhibition was 88% (active). In the case of `[O-][n+]1c2ccc(O)cc2nc2ccc(Cl)cc21`, the growth inhibition was 59%. `Clc1ccccc1C1OC1c1ccccc1Cl` (configuration not stated) gave a growth inhibition of 18%. In the case of `c1ccc2c(c1)c1ncccc1c1nccnc21`, the growth inhibition was 21%. In the case of `CC(=O)Nc1ccc2c(c1)C(=Nc1ccc(C(=O)O)cc1)c1ccccc1-2`, the growth inhibition was 95% (active). In the case of `COc1ccc(OC)c2cc3ccccc3cc12`, the growth inhibition was 7%. For `COc1cc(C2c3cc4c(cc3OC(NNc3ccccc3)C2C)OCO4)cc(OC)c1OC` (configuration not stated), the growth inhibition was 94% (active). In the case of `O=C1c2cc([N+](=O)[O-])ccc2-c2cccc(F)c21`, the growth inhibition was 52%. With `CCCCCCCCCCCC(=O)N(C)C` the growth inhibition was 98% (active). With `CCCCCCCCCCCC1=C(O)C(=O)C=C(O)C1=O` the growth inhibition was 89% (active). For `Cc1ccc(CSC(N)=Nc2ccccc2)cc1C`, the growth inhibition was 73% (active). In the case of `CCCCCCCCCCC1CCC(=O)O1` (configuration not stated), the growth inhibition was 99% (active). With `O=[N+]([O-])c1cc(CCl)ccc1CCl` the growth inhibition was 98% (active). For `Nc1ccc2c(c1)C(=O)c1cccc(N)c1C2=O`, the growth inhibition was 85% (active). In the case of `CCCCCCCCCCNC(=O)OCC`, the growth inhibition was 99% (active). Compound `CC1=C(C)Cc2c(O)ccc(O)c2C1` has a growth inhibition of 67%. With `COc1ccc2c(c1)C(=O)c1ccccc1C2` the growth inhibition was 1%. For `CCC(=O)OCCn1c2nc(=O)[nH]c(=O)c-2nc2cc(C)c(C)cc21`, the growth inhibition was 94% (active). `O=C(OCCN1CCCCCC1)C(c1ccsc1)C1CCCCC1` (configuration not stated) gave a growth inhibition of 40%. For `Oc1c(Br)cc(Br)cc1C1CCCCC1`, the growth inhibition was 97% (active). In the case of `CC1(C)[C@@H]2CC[C@]1(C)[C@H](OC(=O)CSC#N)C2`, the growth inhibition was 97% (active). Work on `S=C(N/N=C(/c1ccccc1)c1ccccn1)N1CCCCCC1` yielded a growth inhibition of 7%. With `Cc1ccc2[nH]c3c(C)c4cc[n+](C)cc4c(C)c3c2c1` the growth inhibition was 93% (active). With `CNC(=O)OCc1c(COC(=O)NC)c(-c2ccc(-c3ccccc3)cc2)n(C)c1C` the growth inhibition was 59%. In the case of `COc1ccccc1/C=C1\Sc2scc(-c3cccc([N+](=O)[O-])c3)[n+]2C1=O`, the growth inhibition was 90% (active). For `O=[N+]([O-])c1ccc2c(c1)C(N1CCN(CCO)CC1)Cc1ccc(F)cc1S2` (configuration not stated), the growth inhibition was 80% (active). For `Cc1ccc(CCC2=CCCc3c2ccc2ccccc32)cc1`, the growth inhibition was 3%. In the case of `O=[N+]([O-])c1cccc2nccc(NCCCO)c12`, the growth inhibition was 86% (active). Work on `Cc1ccc(-n2cc(-c3ccc(Cl)cc3)c(C#N)c2N)cc1` yielded a growth inhibition of 16%. `Cc1ccc(S/N=C\c2ccccc2O)cc1` showed a growth inhibition of 6%. For `O=C(O)C1OC1(c1cccc(Cl)c1)c1ccccc1Cl` (configuration not stated), the growth inhibition was 90% (active). In the case of `NC(=S)N/N=C\c1nccc2ccccc12`, the growth inhibition was 99% (active). In the case of `Clc1cccc(C(Nc2nncs2)Nc2nncs2)c1Cl`, the growth inhibition was 86% (active). For `O=C(OCC=C1CCCC1)c1cc([N+](=O)[O-])cc([N+](=O)[O-])c1`, the growth inhibition was 99% (active). For `O=C(Nc1ccccc1)C(=O)C(C(=O)c1ccccc1)C(c1ccccc1)c1ccccc1` (configuration not stated), the growth inhibition was 56%. With `N#CN1C2CCC1CC(=O)C2` the growth inhibition was -24%. For `COc1ccccc1C(=O)OCC1CCCN2CCCCC12` (configuration not stated), the growth inhibition was 98% (active). In the case of `CCNc1nnc(CSc2nc(-c3ccccc3)c(-c3ccccc3)[nH]2)s1`, the growth inhibition was 80% (active). Compound `O=C1c2ccccc2-c2n[nH]c3cccc1c23` has a growth inhibition of 27%.
